Compounds with a hit are over-represented: about 3.1% of the library has one in this group of screens.
eLon inh – inhibitors of E. coli Lon protease | AID 602123 | purified E. coli Lon protease, fluorescence polarization | 0.42% of 360,000 active | inhibition, % at 7.94 µM | P0A9M0; in the data active = inhibition above about 13%, passing the limit was not always enough;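 note: 0% = enzyme with probe and DMSO and 100% = no enzyme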
Target sequence (P0A9M0 whole entry, looked up): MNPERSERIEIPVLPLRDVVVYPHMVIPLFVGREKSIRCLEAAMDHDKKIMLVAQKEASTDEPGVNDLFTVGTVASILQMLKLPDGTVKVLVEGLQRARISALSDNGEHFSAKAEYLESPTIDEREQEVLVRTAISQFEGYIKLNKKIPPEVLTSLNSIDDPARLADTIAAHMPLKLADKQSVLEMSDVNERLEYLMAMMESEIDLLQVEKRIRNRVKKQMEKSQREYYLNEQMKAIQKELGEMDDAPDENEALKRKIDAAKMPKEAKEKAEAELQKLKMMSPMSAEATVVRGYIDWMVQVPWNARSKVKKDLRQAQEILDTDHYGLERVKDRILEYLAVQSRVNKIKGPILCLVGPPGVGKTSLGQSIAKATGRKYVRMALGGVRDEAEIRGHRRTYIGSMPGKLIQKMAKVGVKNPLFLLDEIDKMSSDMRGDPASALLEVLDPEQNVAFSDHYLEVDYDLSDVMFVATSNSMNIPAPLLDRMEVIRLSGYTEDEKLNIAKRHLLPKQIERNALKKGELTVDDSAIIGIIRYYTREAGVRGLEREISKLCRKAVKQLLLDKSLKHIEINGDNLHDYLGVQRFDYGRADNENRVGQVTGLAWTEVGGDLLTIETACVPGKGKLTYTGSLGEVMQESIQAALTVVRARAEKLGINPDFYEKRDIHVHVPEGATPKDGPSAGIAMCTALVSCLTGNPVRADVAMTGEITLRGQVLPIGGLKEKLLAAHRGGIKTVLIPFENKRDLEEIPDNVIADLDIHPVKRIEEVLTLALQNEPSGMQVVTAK
PAFAH1B2 inh – PAFAH1B2 (human) inhibition; recombinant PAFAH1B2, FP-rhodamine activity probe, fluorescence polarization; inhibition, % at 3.39 µM; 1.2% of 340,000 active; AID 492953;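 active = inhibition above the mean of all tested compounds plus 3 SD, cut at about 24% in these data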;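 note: 0% = enzyme with DMSO and 100% = wells lacking PAFAH1B2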
PAFAH1B3 inh – PAFAH1B3 (human) inhibition; AID 492972; inhibition, % at 3.39 µM; 0.28% of 340,000 active; recombinant PAFAH1B3, FP-rhodamine probe, fluorescence polarization;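 active = inhibition above the screen-wide average of all tested compounds plus 3 SD, cut at about 25% in these data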;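 note: 0% = enzyme with DMSO only and 100% = wells lacking PAFAH1B3 protein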
pPAFAH inh – inhibitors of human plasma PAF acetylhydrolase (pPAFAH) | inhibition, % at 3.39 µM | recombinant pPAFAH, FP-rhodamine probe fluorescence polarization | AID 463082 | 1.5% of 330,000 active | Q13093;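 active = inhibition above the mean inhibition across the screen plus 3 SD, cut at about 25% in these data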;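 note: inhibitors block binding of the rhodamine activity-based probe so polarization drops; 0% = enzyme with DMSO and 100% = wells lacking pPAFAH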
PAFAH2 inh – PAFAH2 (human) inhibition. Q99487. recombinant PAFAH2, FP-rhodamine activity probe, fluorescence polarization. inhibition, % at 3.39 µM. 0.99% of 340,000 active. AID 492956;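 active = inhibition above the mean over all tested compounds plus 3 SD, cut at about 30% in these data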;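 note: inhibitors block probe labeling of enzyme so polarization drops; 0% = enzyme with DMSO and 100% = wells lacking PAFAH2 protein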
Rin1-Abl PPI inh – blocks binding of human Rin1 to Abl | 0.4% of 360,000 active | P00519+Q13671 | TR-FRET Rin1/Abl binding, biochemical | inhibition, % at 7.35 µM; in the data active = inhibition above about 5%, passing the limit was not always enough
Numbers without * were called inactive; / = no result given.

SMILES | eLon inh | PAFAH1B2 inh | PAFAH1B3 inh | pPAFAH inh | PAFAH2 inh | Rin1-Abl PPI inh
COc1ccc(CC(=O)NC2CCCCCC2)c(OC)c1 | 4 | 3 | -4 | 3 | 1 | 2
O=C(COC(=O)Cc1ccccc1F)NC(=O)NC1CCCC1 | -1 | 12 | 12 | 0 | 9 | -2
NC(=O)c1ncn([C@@H]2O[C@H](CNCc3cc(Cl)ccc3OCc3ccc(Cl)cc3)[C@@H](O)[C@H]2O)n1 | 2 | 28* | 4 | / | 13 | -1
CC1(C(=O)Nc2ccc3c(c2)OCO3)Cc2c(-c3ccc4c(c3)OCO4)ccnc2O1 (stereo unspecified) | 0 | / | / | / | / | -3
Clc1ccc2c(c1)c1cc(Cl)ccc1n2CN1CCOCC1 | -11 | -1 | 6 | 27* | -5 | 0
O=C(COC(=O)C1CC1)Nc1ccc(Oc2ccccc2)cc1 | 11 | 5 | 7 | 27* | 91* | -3
CC(C)(C)NC(=O)C1CCN(S(=O)(=O)c2ccc(Br)cc2)CC1 | -12 | 29* | 10 | 1 | -2 | 9
Cn1ncc([N+](=O)[O-])c1C(=O)N1CCCCCC1 | -5 | -1 | 6 | / | -2 | 2
CCOC(=O)c1cc(C)sc1NC(=O)CN1CCN(C(=O)C2CCCO2)CC1 (stereo unspecified) | -3 | 3 | -1 | 27* | -4 | -2
O=C(NC(=S)NCCC1=CCCCC1)c1cccnc1 | 2 | 7 | 4 | 11 | -2 | 1
O=C(Nc1ccc(N2CCOCC2)cc1)C1(c2ccc(Cl)cc2)CCC1 | 3 | 80* | -4 | 8 | -2 | 1
O=C(CSc1ccccc1)OCC(=O)N1CCN(C(=O)c2ccco2)CC1 | 1 | 12 | -1 | 26* | 21 | 0
Cc1ccc(-n2cccc2/C=C2\C(=N)N3N=C(c4ccco4)SC3=NC2=O)cc1 | -14 | 32* | 7 | 15 | 16 | 0
CN=C1N(C)C[C@@H]2[C@@H]3C(=O)N(C)C(=O)[C@@H]3[C@](C)(C(=O)OC)N12 | 0 | 5 | 10 | -12 | -9 | -3
CC1=C(C)C(=O)C(N2CCOCC2)=CC1=O | -2 | 2 | 0 | / | -3 | 1
CCOC(=O)C(Cc1c[nH]c2ccccc12)NC(=O)c1ccccc1Br (stereo unspecified) | 0 | 1 | 6 | 4 | 4 | -1
O=S(=O)(Nc1ccccc1Cl)c1ccc(NS(=O)(=O)c2cccs2)cc1 | -2 | 13 | 11 | 26* | 15 | 0
CCCCC[C@@H]1C=C(C(=O)O)[C@H](c2ccc(Br)cc2)N1S(=O)(=O)c1ccc(C)cc1 | -3 | 27* | 0 | 4 | 4 | -4
NC(=O)Cc1ccc(C(=O)CSc2nnc(-c3ccncc3)n2C2CC2)s1 | -15 | 6 | 3 | 33* | 19 | 6
CCOc1ncccc1C(=O)Nc1c(C)n(C)n(-c2ccccc2)c1=O | -7 | -1 | 7 | -5 | 0 | -1
Cc1cc(SCC#N)n2nc(C)c(-c3ccccc3)c2n1 | -3 | -1 | 3 | 32* | 9 | -4
Cc1ccc(CNc2nc3cc(-c4ccccc4)sc3c(=O)n2C)c(C)c1 | -7 | / | / | / | / | 2
O=C1NN(c2cccc(Br)c2)C(=O)/C1=C\c1ccc(N2CCOCC2)cc1 | -12 | 3 | 4 | 3 | 3 | 1
COc1ccc(NC(=O)[C@@H]2CCCN2C(=O)c2cccs2)cc1S(=O)(=O)N1CCCCC1 | -4 | 5 | -4 | -2 | 0 | 1
Cn1cccc1-c1cc(C(=O)N/N=C/c2cc(Br)ccc2O)[nH]n1 | -10 | 8 | 8 | 30* | 0 | -2
SMILES | eLon inh | PAFAH1B2 inh | PAFAH1B3 inh | pPAFAH inh | PAFAH2 inh | Rin1-Abl PPI inh
COc1cc(NC(=O)C2CCCN(S(=O)(=O)c3ccc4c(c3)CCCN4C(C)=O)C2)cc(OC)c1 (stereo unspecified) | 5 | -1 | 5 | 30* | 1 | -3
O=C(COc1ccc(S(=O)(=O)NC2CCCCC2)cc1)NC1CCCCC1 | -8 | 1 | 7 | 9 | -6 | -1
O=C1C(=O)C(c2ccccc2)C(=O)C1c1ccccc1 (stereo unspecified) | -7 | 32* | 10 | / | 7 | 1
COC(=O)CCC(=O)OC1(C)C(=O)C=C2C=C3CCCN3C=C2C1=O (stereo unspecified) | -2 | 9 | 9 | 17 | 11 | -1
Oc1cccc(CN2CCOCC2)c1O | 2 | 4 | 5 | / | 3 | 13*
Cc1csc(NC(=O)CCCNC(=O)c2ccc(Cl)cc2)n1 | -7 | 9 | 8 | 1 | -3 | 1
COc1cccc(-n2c([S-])c(C(=O)Nc3ccc(C(F)(F)F)cc3)[n+]3ccccc23)c1 | / | / | / | 3 | / | /
Cc1cc(S(=O)(=O)Nc2nc(CN3CCOCC3)nc3sc4c(c23)CCCC4)ccc1F | -13 | 8 | 8 | 11 | 7 | 3
O=C(CC[C@H]1O[C@@H](n2cnc3c(NC(=O)c4ccccc4)ncnc32)[C@H](O)[C@@H]1O)N[C@@H](CO)Cc1c[nH]c2ccccc12 | 1 | / | / | / | / | 0
COc1cccc(-c2ncc3ccccc3c2COC(=O)CCCC(=O)O)c1 | -3 | 5 | 7 | -4 | 2 | 2
Cc1cc2cc3c(=O)[nH]c(=O)nc-3n(CC(O)C(O)C(O)CO)c2cc1C (stereo unspecified) | 1 | 1 | 3 | / | 1 | 2
O=C(O)c1ccccc1NS(=O)(=O)c1ccc(N/N=C/c2ccc(O)c(O)c2)c([N+](=O)[O-])c1 | -6 | 59* | 58* | / | 72* | -2
CCCOc1ccccc1NC(=O)Nc1ccccc1Cl | 4 | 1 | 5 | 2 | 3 | 0
NC(=O)CN1C(=O)C(=O)N(Cc2ccc(Cl)cc2)C1=O | -6 | 1 | 1 | 2 | -3 | 2
O=C(c1ccc(=O)oc1)N1CCCc2ccccc21 | -6 | 12 | 10 | 25* | 40* | 4
CCOC(=O)C1=CC[C@@H](c2ccccc2C(F)(F)F)N(S(=O)(=O)c2ccc(C)cc2)[C@H]1c1ccc(C#N)cc1 | 0 | / | / | / | / | 2
O=C1CCC/C(=N/Nc2ccc(Cl)cc2)C1 | -3 | 3 | 4 | 27* | -2 | 3
NC(=S)NNc1c(F)c(F)c(F)c(F)c1F | 4 | 1 | 4 | 3 | 1 | 0
Cc1ccc(S(=O)(=O)N2[C@@H](c3ccc(C#N)cc3)C(C(=O)O)=C[C@H]2CC2CCCC2)cc1 | -8 | 27* | -1 | 2 | 4 | -1
CCOc1ccccc1OCCCC(=O)Nc1cc(S(=O)(=O)N2CCCCC2)ccc1C | 10 | / | / | / | / | 0
CC(C)C(=O)NC(c1ccccc1)c1cc([N+](=O)[O-])c2cccnc2c1O (stereo unspecified) | 6 | 0 | -4 | 34* | 9 | 0
Cc1cc(C)n(-c2ccc(C(=O)OCC(=O)Nc3ccc([N+](=O)[O-])cc3)cc2)n1 | 2 | 4 | 14 | 25* | 26 | -2
O=[N+]([O-])/C=C1\C=CC=CN1Cc1ccc(Cl)cc1 | 8 | -4 | 3 | 4 | -8 | -2

Source: PubChem (The Scripps Research Institute Molecular Screening Center)
